# Inconclusive results are not listed. Values without a mark were called inactive. Active and inactive are the calls of the source. Calls come from the whole dose curve; as a rule, active = well fitted activation curve with a large enough effect; inconclusive = small, poorly fitted or top-dose-only effect; inactive = no such curve, though single readings can be large or run the other way.
# Assay: qHTS assay for re-activators of p53 using a Luc reporter: Hit Validation; note: nearly all actives have a fitted effect of over 75% in size; for activation: 0% is about no effect
# Details: p53-responsive luciferase reporter cells, luminescence, H1299 line expressing heat-sensitive Ala138Val p53; series mostly up to 46.1 µM
# Method in brief: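 H1299 (p53-null) cells stably carrying p53-A138V and a BP100-luciferase reporter, 1000 cells/well, treated 24 h at 37 deg C. Compounds at several concentrations, 1:5 dilution; nocodazole control; luminescence read after 10 min with detection reagent.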
# Potency is the fitted concentration of half-maximal effect.
Structure (SMILES),Potency,activation
COc1ccccc1C(=O)NC(=S)NNC(=O)c1sc2ccccc2c1Cl,inactive,
COc1ccc(C(C)(C)C)cc1NC(=O)Nc1ccc2c(c1)OCO2,inactive,
O=C(Nc1ccc(Cl)cc1)Nc1nnc(SCc2ccccc2)s1,inactive,
CCOc1ccc(S(=O)(=O)c2c(C(=O)c3ccc(C)cc3)cnc3cc4c(cc23)OCCO4)cc1,inactive,
COc1ccc(C(=O)O/N=C(\N)c2ccccc2)c(OC)c1,0.366 µM (active),
Cc1cccc(N2CCN(S(=O)(=O)c3ccc4c(c3)CCC(=O)N4)CC2C)c1 (configuration not stated),inactive,
CCc1ccc2oc(-c3ccc(N)cc3)nc2c1,0.092 µM (active),
CCOC(=O)NC1(Nc2ccc(C)cc2)Oc2ccccc2O1,16.4 µM (active),
COc1cc(C(=O)NCC(=O)Nc2c(C)cccc2C)ccc1OCc1ccccc1,inactive,
COCC(=O)Nc1nnc(COc2ccccc2)s1,inactive,
Cc1ncsc1C(=O)Nc1nc2c(s1)CCCC2,1.84 µM (active),
Cc1cc(Br)c(S(=O)(=O)NCCN2CCOCC2)cc1C,inactive,
C/C(=N\NC(=O)c1ccccc1)c1ccc(NC(=O)c2cccs2)cc1,inactive,
COc1cc(CN2CCCCC2C(=O)Nc2ccc(Oc3ccccc3)nc2)ccc1O (configuration not stated),inactive,
O=C(Nc1ccc(N2CCCCCC2)cc1)c1ccc[nH]1,1.16 µM (active),
COc1ccc(/C(N)=N/OC(=O)c2cccs2)cc1,5.17 µM (active),
Cc1c(C(=O)NC2=NCCS2)oc2ccccc12,0.58 µM (active),
COc1cccc(C(=O)c2sc(NC(C)C)nc2N)c1,,25.6% [at 9.22 µM]
CC(C)CCn1cnc2c(sc3nc4c(cc32)CSC(C)(C)C4)c1=O,0.517 µM (active),

Structure (SMILES),Potency,activation
O=C(CC1SC(N2CCCC2)=NC1=O)Nc1ccc(C(=O)Nc2ncccc2O)cc1 (configuration not stated),16.4 µM (active),
Cc1cc(N2CCCCC2)n2ncc(-c3ccc(Cl)cc3)c2n1,0.82 µM (active),
c1nc(C2CCCCC2)cc2cc3c(cc12)OCO3,6.51 µM (active),
COCCCN(C(C)=O)c1nc(-c2ccc(OC)cc2)cs1,2.31 µM (active),
c1cnc2c(OCc3nc4ccccc4[nH]3)cccc2c1,6.51 µM (active),
COc1cc(C(=S)N2CCOCC2)ccc1OC(=O)c1ccccc1C,inactive,
CCOc1ccc2c(c1)C(C)=CC(C)(C)N2S(=O)(=O)c1ccc(NC(C)=O)cc1,inactive,
C/C(=N\NC(=O)c1ccc(F)cc1)c1ccccn1,2.06 µM (active),
COCCn1c(C)cc(C(=O)COc2ccc(N(C)S(=O)(=O)c3ccc(C)cc3)cc2)c1C,inactive,
Cc1cc(C)cc(NC(=O)c2sc3nc(C)cc(C)c3c2N)c1,11.6 µM (active),
CC(=O)N1CCC(C(=O)Nc2ccc(S(=O)(=O)NCCc3ccccc3)cc2)CC1,inactive,
N=C1C(c2nc3ccccc3s2)=C(O)CN1Cc1ccccc1,14.6 µM (active),
Cc1sc(NC(=O)c2ccc(Cl)s2)c(C(N)=O)c1C,4.11 µM (active),
O=C(Nc1ccc2ccccc2c1)c1ccc(Cl)cc1Cl,0.291 µM (active),
CC(C)C(=O)NC(c1cccs1)c1cc([N+](=O)[O-])c2cccnc2c1O (configuration not stated),inactive,
COc1ccc(CCC(=O)Nc2ccc(-c3noc(-c4ccc(OC)c(OC)c4)n3)cc2)cc1,inactive,
OCCNc1nc(NCc2ccccc2)c2ccccc2n1,,-3.8% [at 9.22 µM]
CC(C)N1C(=O)CN(C2CCCCCC2)C(=O)C1c1ccccc1F (configuration not stated),inactive,
